Rows were chosen to be rich in hits. Some 6.2% of all compounds tested hit in one or more screens of this group.
MARV entry inh = blocks Marburg virus binding to or entry into cells | Marburg virus pseudotyped entry inhibition, cell reporter | Potency, µM (highest dose often 37.8 µM), without a hit: at the highest dose activity change, negative = inhibition, usual class: inhibitors | actives 1.8% (n = 300,000) | AID 540276; calls by dose curve; tested in HEK293 cells; also: potency is read from the fitted curve at half-maximal effect
Lassa entry inh = blocks Lassa virus binding to or entry into cells; Lassa virus pseudotype entry inhibition, cell reporter; Potency, µM (series often up to 37.9 µM), without a hit: at the top dose activity change, negative = inhibition, hits mostly inhibitors; actives 1.2% (n = 300,000); AID 540256; calls by dose curve; tested in HEK293 cells; also: potency is read from the fitted curve at half-maximal effect; nearly all actives have a fitted effect of over 50% in size
HCMV antiviral = inhibitors of human cytomegalovirus | HFF cells, HCMV-luciferase reporter, 72 h; hits give low values | activity change, negative = inhibition, % at 57.5 µM | actives 4.5% (n = 410,000) | AID 1259415; in the data active = activity change below about -60%; inconclusive = no clear call, values can overlap the other calls; inactive = above about -39%
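Screen run at 2 compound doses on HFFs infected with reporter HCMV, MOI 1 PFU/cell. Luciferase activity from cell lysates at 72 h post infection gave inhibition relative to buffer-only and Salinomycin wells.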
FMDV antiviral = antivirals against foot and mouth disease virus | Potency, µM (top dose mostly 57.9 µM), for the others: top-dose activity change, negative = inhibition, hits mostly inhibitors | FMDV antiviral cell-based qHTS | AID 1159524 | actives 1.2% (n = 410,000); calls by dose curve; tested in HEK293T cells; also: read-out not given here; potency is read from the fitted curve at half-maximal effect; nearly all actives have a fitted effect of over 45% in size
* = called active by the depositor; u = inconclusive; x = no result given; [ ] = dose if it differs, or a comment. % is scaled to controls: 0 for no effect and ±100 for the full control effect.

SMILES	MARV entry inh	Lassa entry inh	HCMV antiviral	FMDV antiviral
CC(C)(C)c1cccc(/C=N\O)c1O	-0.4%	x	x	x
CCOC(=O)Cc1csc(Nc2ccc(Cl)cc2)n1	x	x	-72.3*	12.9%
CCOc1ccc(-n2nc3ccc(N)cc3n2)cc1	x	x	-92.8*	u
S=C(SCc1c(Cl)cccc1Cl)N1CCSCC1	x	x	86.9	x
Cc1ccc(C(=O)Nc2ccc(Cl)cn2)cc1	7.3µM*	u	50.0	-10.5%
CN(C)C1CCc2[nH]c3ccc(NC(=O)c4ccc(F)cc4)cc3c2C1 (stereo unspecified)	x	x	x	-3.2%
COc1cccc(OC)c1C(=O)Nc1nc2c(s1)CCc1ccccc1-2	x	-1.6%[46.1 µM]	-12.9	-22.4%
CC(=O)N(c1nc2ccccc2s1)N1C(=O)c2ccccc2C1=O	x	x	-4.9	x
Nc1c2c(nc3sc4c(c13)CCCC4)-c1ccccc1CC2	7.08µM*	11.2µM*	u	-42.0%
NS(=O)(=O)c1ccc(N=Nc2ccc(=O)[nH]c2O)cc1	3.9%	11.1%	-36.4	3.9%
Cc1ccc(/C([O-])=C(/C(=S)NCc2ccc3c(c2)OCO3)[n+]2ccc(N(C)C)cc2)c(C)c1	-3.4%[14.2 µM]	u	-70.1*	-13.0%
COC1CCC(c2nnsc2N2C(=O)C3=C(CCCC3)C2=O)CC1 (stereo unspecified)	10.1%[46.1 µM]	x	x	x
CC(=O)c1c(C)[nH]c(C(=O)OCC(=O)Nc2ccc(C)cc2[N+](=O)[O-])c1C	u	3.1%	u	5.01µM*
CCOC(=O)N1CCN(C(=O)C2CCN(S(=O)(=O)c3c(C)cc(C)cc3C)CC2)CC1	11.1%	u	-106.8*	-17.0%
COc1cc2[nH]c(=O)n(CCC(=O)N3CCN(c4cc(Cl)ccc4C)CC3)c(=O)c2cc1OC	u	-23.2%	-64.5*	u
N#Cc1sc(NCc2ccccc2)nc1Cl	u	u	2.0	47.1%
COc1ccc(C2c3ccc4ccccc4c3Oc3ncn(CCN(C)C)c(=N)c32)cc1 (stereo unspecified)	8.91µM*	u	-98.7*	-17.8%
COC(=O)c1ccc(C(NC(=O)OCc2ccccc2)/C(F)=C/[C@@H](C)C(=O)NCc2ccc(OC)c(OC)c2)cc1 (stereo partly specified)	u	14.6µM*	-11.1	u
CCCCCc1nc2sc3c(c2c(=O)n1NC(=O)c1ccc([N+](=O)[O-])cc1)CC(C)(C)OC3	u	u	-89.3*	-13.4%
Cc1ccc(-c2csc(=Nc3ccc(F)cc3)n2Cc2ccc3c(c2)OCO3)cc1C	14.7%[46.1 µM]	-1.5%[46.1 µM]	10.1	-18.8%
CN(C)c1ccc(Sc2ccc3nc(N)nc(N)c3c2)cc1	x	x	-92.1*	-29.8%
Cc1ccc(N(C(=O)CNC(=O)c2ccco2)C(C(=O)NCC2CCCO2)c2ccccc2)cc1C (stereo unspecified)	-26.3%[46.1 µM]	x	-67.3*	-15.4%
Cc1cc(C(=O)NCc2cc(F)cc3c2OCOC3)nn1C	15.0%[46.1 µM]	-0.1%	-37.8	32.6%
CC(C)(C)C(=O)Nc1nc(-c2ccccc2)ns1	u	u	-21.5	-36.9%
Cc1cccc(NC(=O)C2CCC(CNS(=O)(=O)c3ccc(Br)s3)CC2)c1 (stereo unspecified)	u	14.6%[46.1 µM]	-3.1	-12.9%
SMILES	MARV entry inh	Lassa entry inh	HCMV antiviral	FMDV antiviral
CCc1cccc(NC(=O)c2ccc3c(=O)n4nc(Nc5ccccc5OC)sc4nc3c2)c1	x	u	-88.0*	0.0%
CCOC(=O)[C@]12Cc3cc(C)ccc3[C@H]1N(C)C(=O)c1cc(OC)ccc12	x	x	-109.2*	39.8µM*
CCc1c(C)sc(NC(=O)c2cc(-c3ccc(O)cc3)on2)c1C#N	x	x	-60.9*	-4.6%
CCC(=O)N1[C@H](C(=O)NC2CCCC2)[C@@H](CO)[C@@H]2Cn3c(cccc3=O)[C@@H]21	x	x	-6.3	x
Cc1nc2scc(-c3ccc(C(C)C)cc3)c2c(=O)n1N	u	12.1%	-62.1*	u
Cc1cc(NC(=O)CCC(=O)N(Cc2ccccc2)C2(C(=O)NC3CCCCC3)CCCC2)no1	u	u	u	-5.3%
Cc1ccc(-c2cc(C(F)(F)F)n3nc(C(=O)N4CCN5CCCC5C4)cc3n2)cc1 (stereo unspecified)	u	1.0%[46.1 µM]	-23.8	-1.9%
C[C@H](c1ccccc1)N1C[C@H](COCc2ccccc2)Oc2cc(N3CC[C@H](O)C3)ccc2S1(=O)=O	x	x	u	17.5%
Cc1ccc(N=Nc2c(N)[nH]n3c(=O)cc(-c4ccccc4)nc23)cc1	u	0.8%	-80.9*	-10.1%
COc1ccccc1-c1cc2c(c(OC)c1)OCCN(C(=O)Cn1nc(-c3ccccc3)c3ccccc3c1=O)C2	x	x	x	-8.6%
CCOC(=O)[C@]12Cc3ccccc3[C@H]1N(Cc1ccccc1)C(=O)c1cc(OC)ccc12	x	x	12.4	u
CCCNC(=O)c1ccc(-n2c(-c3ccccc3)cc3c2CCC(C)C3)cc1 (stereo unspecified)	x	u	-99.2*	u
COCc1c(C(=O)Nc2ccc3nc(N4CCOCC4)sc3c2)oc2ccccc12	u	u	-12.5	25.1µM*
COCCNC(=O)c1ccc(-n2c(-c3ccccc3)cc3c2CCC(C)C3)cc1 (stereo unspecified)	x	2.7%[46.1 µM]	-101.1*	0.0%
COc1ccc(NC(=O)CSc2nc3ccccc3nc2Cc2ccc(C)cc2)cc1Cl	x	13.2%[46.1 µM]	1.3	-0.4%
Cc1ccccc1C(=O)NC1CCN(CC(=O)Nc2c(C)cccc2C)CC1	-8.4%	-2.4%	13.5	u
CC(=O)N1c2ccc(S(=O)(=O)N3CCCCCC3)cc2CC1C(=O)NC(C)C (stereo unspecified)	x	4.0%[46.1 µM]	-85.0*	-10.5%
COc1cc(Cn2c3ccc(NC(=O)NCCc4ccccc4)cc3c(=O)n2C)ccc1F	x	x	-68.0*	14.5%
Cc1cccc(N2CCN(C(=S)c3ccc([N+](=O)[O-])cc3)CC2)c1	-11.6%	-20.8%	-62.7*	-11.3%
Cc1[nH]n2c(=O)cc(-c3ccc(Cl)cc3)nc2c1-c1ccccc1	11.2µM*	2.51µM*	-106.8*	u
CCc1ccc2c(c1)c(=O)c(C(=O)c1ccccc1)cn2CC(=O)Nc1ccc(C)c(Cl)c1	1.0%[46.1 µM]	-5.3%[46.1 µM]	-68.6*	-4.6%
CCC1CN(CCNC(=O)c2cn3cc(C)ccc3n2)Cc2cc(OC)ccc2O1 (stereo unspecified)	x	x	x	1.9%
Cc1ccc2ncnc(Nc3ccccc3)c2c1	-4.5%[46.1 µM]	-0.8%	-18.1	13.3%
CCN(CC)CCC(O)(c1ccccc1)C1CCCCC1 (stereo unspecified)	x	x	31.7	-16.9%
COC(=O)[C@@H]1[C@@H](c2cccc(C(F)(F)F)c2)NC(=O)N(Cc2ccccc2)[C@@H]1C	-19.4%[14.2 µM]	x	x	x
SMILES	MARV entry inh	Lassa entry inh	HCMV antiviral	FMDV antiviral
COc1ccc2c(c1)[C@@H](NC(=O)c1c(C)noc1C)[C@H](C)[C@@H](c1ccccc1)N2C(=O)NC(C)C	x	x	0.0	x
O=C(COc1ccc(Cl)cc1)Nc1ccc(N2CCN(C(=O)c3ccco3)CC2)cc1	u	u	-85.9*	x
Cc1cccc(Nc2ncnc3ccc(Br)cc23)c1	u	-6.0%[46.1 µM]	-60.5*	-19.3%
CCN(CC)CC(O)COc1ccccc1C(=O)CCc1ccccc1 (stereo unspecified)	u	0.4%	-16.3	x
COc1ccccc1N1CCN(C(=O)c2oc3ccccc3c2C)CC1	u	u	26.1	5.5%
Cc1cc2oc(=O)cc(C)c2cc1NC(=O)CCC(=O)O	17.6%	-9.4%	5.2	x
CC1(C)OC(=O)C2=C(CC(CCc3ccccc3)OC2c2ccc(Cl)c(Cl)c2)O1 (stereo unspecified)	x	x	0.9	x
